In the library only some 19% were active in any assay of this set; here they are far more common.
Shiga toxin inh – inhibitors of Shiga toxin in Vero cells; AID 2315; inhibition, % at 38.7 µM; Vero cells, Shiga toxin protein synthesis inhibition reporter; 290,000 tested, 9.2% active; in the data active = inhibition mostly above about 28%, no sharp cut-off; inactive = mostly below about 43%
Pf growth 96h – inhibits malaria parasite growth, 96 h. P. falciparum luciferase reporter growth, 96 h. Potency, µM (series often up to 28.7 µM), most hits filed as inhibitors. 320,000 tested, 6.9% active
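Two-generation exposure (96 h) targets delayed-death phenotype. Reporter parasites carrying integrated firefly luciferase, in red cells at 2% hematocrit and 0.05% parasitemia final, kept at 37 C, 5% CO2; luminescence loss indicates inhibition.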
MARV entry inh – inhibitors of Marburg virus binding or cell entry | Marburg virus pseudotyped entry inhibition, cell reporter | Potency, µM (highest dose often 37.8 µM), actives largely listed as inhibitors | 300,000 tested, 1.8% active | AID 540276; calls by dose curve; tested in HEK293 cells
LASV entry inh – Lassa virus entry inhibition; 300,000 tested, 1.2% active; Lassa virus pseudotype entry inhibition, cell reporter; Potency, µM (doses to about 37.9 µM), most hits filed as inhibitors; calls by dose curve; tested in HEK293 cells; note: nearly all actives have a fitted effect of over 50% in size
Pf growth 48h – P. falciparum growth inhibition at 48 hours (one generation). AID 504832. Potency, µM (doses to about 28.7 µM), actives largely listed as inhibitors. 310,000 tested, 5.9% active. P. falciparum luciferase growth in erythrocytes, 48 h
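Compounds are pin-transferred into medium, infected erythrocytes (2% hematocrit, 0.1% parasitemia final) are added, and plates sit one parasite generation at 37 C in 5% CO2. Detection reagent is then added and luminescence measured.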
CHX counter – affects cycloheximide protein synthesis inhibition readout, counter-screen; cell reporter, cycloheximide protein synthesis inhibition counterscreen; max response, %; 300,000 tested, 12% active; AID 2314; in the data active = max response mostly above about 13%, no sharp cut-off; inactive = mostly below about 14%; note: read at 38.3 µM for the half of the compounds with a filed dose
Large screens that a line does not name were inactive. Unless noted, calls come from the whole dose curve; as a rule, active = well fitted inhibition curve with a large enough effect; inconclusive = small, poorly fitted or top-dose-only effect, or another doubt; inactive = no such curve, though single readings can be large or run the other way.

Cc1nn(Cc2ccccc2)c(C)c1C(=O)OCC(=O)NCc1ccco1	none (no result: Pf growth 48h)
NC(=O)c1ccsc1NC(=O)COC(=O)[C@@H]1CCCN1C(=O)c1cccs1	none (no result: Shiga toxin inh, Pf growth 96h, Pf growth 48h, CHX counter)
Clc1ccc(CSC(Cn2ccnc2)c2ccc(Cl)cc2Cl)cc1 (configuration not stated)	Pf growth 96h 2.94µM, MARV entry inh inconclusive, LASV entry inh inconclusive, Pf growth 48h 2.08µM
COc1ccc2[nH]c(C(=O)N(C)c3ccc(F)cc3F)cc2c1	LASV entry inh inconclusive
CN(CCc1cn[nH]c1)C(=O)CC1C(=O)NCCN1Cc1ccccc1C(F)(F)F (configuration not stated)	Pf growth 96h inconclusive (no result: MARV entry inh, LASV entry inh)
Cc1ccc(NC(=O)c2cc(C)no2)cc1	Shiga toxin inh 80, CHX counter 59 (no result: MARV entry inh, LASV entry inh)
O=C(Nc1ccc(F)cc1)c1cc(S(=O)(=O)N2CCOCC2)cs1	Pf growth 96h 11.7µM (no result: MARV entry inh, LASV entry inh)
CCOC(=O)c1ccc(NC(=O)c2cc(=O)c3ccc(C)c(C)c3o2)cc1	none (no result: Shiga toxin inh, Pf growth 96h, Pf growth 48h, CHX counter)
O=C(Nc1cccc(Cl)c1Cl)C1CCN(c2ncccn2)CC1	none
CCCn1c(=O)c(C(=O)NCCc2ccc(OC)c(OC)c2)c(O)c2ccccc21	Pf growth 48h inconclusive (no result: MARV entry inh, LASV entry inh)
CCCCNC(=O)CSc1nc2cc3c(cc2c(=O)n1Cc1ccc(C(=O)NCCc2ccc(OC)c(OC)c2)cc1)OCO3	none (no result: Shiga toxin inh, Pf growth 96h, MARV entry inh, Pf growth 48h, CHX counter)
COc1ccc(C(=O)CNc2ccccc2C#N)cc1	Shiga toxin inh 76, CHX counter 28
N#CN	none (no result: Shiga toxin inh, MARV entry inh, LASV entry inh, CHX counter)
CC1=Nc2nc(N3CCCCC3)c(C#N)c3c4c(nc(c23)N1)N(c1ccc(C(C)C)cc1)C(=O)C4	Pf growth 96h 1.2µM, Pf growth 48h inconclusive
COC(=O)CSc1nc(C)c(C(C)=O)cc1C#N	MARV entry inh inconclusive, LASV entry inh inconclusive, CHX counter 23.5
CC(=O)NC(CSC(CC(=O)c1ccco1)c1ccc(C)cc1)C(=O)O (configuration not stated)	Shiga toxin inh 105, CHX counter 57 (no result: MARV entry inh, LASV entry inh)
Cc1ccc(N2CC(NS(=O)(=O)c3cccnc3)CC2=O)cc1 (configuration not stated)	none (no result: Shiga toxin inh, CHX counter)
Cc1ccc(S(=O)(=O)N2CCOC2C(Cl)(Cl)Cl)cc1 (configuration not stated)	Pf growth 48h 8.28µM (no result: MARV entry inh, LASV entry inh)
COc1ccc(S(=O)(=O)Nc2cc3c4c(c2)CC(=O)N4CCC3)cc1	Pf growth 96h inconclusive, Pf growth 48h inconclusive (no result: Shiga toxin inh, CHX counter)
COc1ccc(Nc2nnc(Cc3ccc(Cl)cc3)c(=O)[nH]2)c(OC)c1	none
CN1C(=O)c2cccc3c(S(=O)(=O)N4CCCC4C(=O)O)ccc1c23 (configuration not stated)	none
CCOC(=O)c1c(-c2ccc(F)cc2)csc1NC(=O)CN1C(=O)NC2(CCCCC2C)C1=O (configuration not stated)	Pf growth 96h 9.3µM, LASV entry inh inconclusive, Pf growth 48h 10µM
Cc1n[nH]c(C)c1CCN	Pf growth 48h inconclusive (no result: Pf growth 96h)
Cc1ccccc1OCCCn1c(-c2ccc(Cl)cc2)nc2ccccc2c1=O	none (no result: Shiga toxin inh, Pf growth 96h, Pf growth 48h, CHX counter)
O=C(CSc1nnc(COc2ccc(F)cc2)o1)N1CCCCC1	MARV entry inh inconclusive
Cc1nc(C(=O)N(C)C)nn1-c1ccc([N+](=O)[O-])cc1	none
CC(C)(C)c1ccc(-c2noc(CNC(=O)c3ccco3)n2)cc1	MARV entry inh inconclusive, Pf growth 48h inconclusive, CHX counter 31.7
O=C(Nc1ccc2c(c1)CCC2)C1CCCN(c2ncccn2)C1 (configuration not stated)	Shiga toxin inh 43, MARV entry inh inconclusive, CHX counter 38
CCOC(=O)c1c(-c2cccs2)csc1NC(=O)CN1CC(C)OC(C)C1 (configuration not stated)	MARV entry inh 11µM, LASV entry inh inconclusive, Pf growth 48h inconclusive (no result: Pf growth 96h)
CC(C)Sc1nc2sccc2c(=O)n1-c1ccccc1	Pf growth 96h inconclusive
Cc1ccc(-c2noc(-c3ccc(N4CCN(C)CC4)c([N+](=O)[O-])c3)n2)cc1	none (no result: Shiga toxin inh, Pf growth 96h, Pf growth 48h, CHX counter)
Cc1nc2ccc(NC(=S)NC3CC3)cc2nc1C	MARV entry inh inconclusive, LASV entry inh inconclusive, CHX counter 19
COc1ccc(C(=O)c2cnc[nH]2)cc1	none
Fc1ccc2nc3[nH]c4ccccc4c3nc2c1	Shiga toxin inh 62, MARV entry inh inconclusive, CHX counter 44
CCOC(=O)C(C)n1cnc2scc(-c3ccc(C)cc3)c2c1=O (configuration not stated)	Pf growth 96h inconclusive, Pf growth 48h inconclusive (no result: MARV entry inh, LASV entry inh)
O=C(NCc1nc(-c2ccc(C(F)(F)F)cc2)no1)c1cccs1	CHX counter 8.2 (no result: MARV entry inh, LASV entry inh)
COc1ccccc1CNC(=O)CN1CCN(S(=O)(=O)c2cccs2)CC1	Pf growth 96h inconclusive, Pf growth 48h inconclusive
CCc1cc2c(N3CCN(C(=O)c4ccco4)CC3)ncnc2s1	LASV entry inh inconclusive
O=C(CCN1C(=O)c2cccc([N+](=O)[O-])c2C1=O)Nc1nccs1	MARV entry inh inconclusive
COc1ccc(C2=NN(C(=O)CCC(=O)O)C(c3ccc(OC)c(OC)c3)C2)cc1 (configuration not stated)	Pf growth 96h 11.7µM
O=C(O)c1cnn(-c2ccccc2)c1-c1ccncc1	LASV entry inh inconclusive
c1coc(CNc2nc3sc4c(c3c3ncnn23)CCCC4)c1	none
Cc1noc(C)c1S(=O)(=O)N(CC(=O)N1CCn2c1nc1ccccc12)c1ccc(C(C)C)cc1	Pf growth 96h inconclusive (no result: LASV entry inh, Pf growth 48h)
CCOC(=O)CC(=O)CSc1nc2ccccc2c(=O)n1-c1ccc(C(=O)N2CCOCC2)cc1	MARV entry inh inconclusive, Pf growth 48h 1.65µM (no result: Pf growth 96h)
Cc1ccc(-c2cn3cccc(C)c3n2)cc1NS(=O)(=O)c1ccccc1	none (no result: Shiga toxin inh, Pf growth 96h, Pf growth 48h, CHX counter)
Cc1ccc2c(C)c(C(=O)N(Cc3ccncc3)CC3CCCO3)oc2c1C (configuration not stated)	MARV entry inh inconclusive
Cc1ccc(NC(=O)c2cc(S(=O)(=O)N3CCCCC3)cs2)cc1	Pf growth 96h inconclusive, LASV entry inh 20.6µM (no result: Pf growth 48h)
COC(=O)c1ccc(C23CC4(C2)[C@H](CN(Cc2ccc(-c5ccccc5)cc2)[C@@H]4c2ccccc2)C3c2ccc(Cl)nc2)cc1 (some centres not stated)	Pf growth 96h inconclusive, Pf growth 48h 11.7µM (no result: MARV entry inh, LASV entry inh)
COC(=O)C1=C[C@@H](C(=O)OC)C2C3=C(C(=O)[C@@]2(C)NC(=O)c2ccccc2)[C@H](C)[C@@H]2C(=O)NC(=O)[C@@H]2[C@@H]3C1 (some centres not stated)	none (no result: Pf growth 96h, MARV entry inh, LASV entry inh, Pf growth 48h)
Cc1ccc(NC(=S)NC(=O)c2ccc(F)cc2)cc1S(=O)(=O)Nc1ccccc1Cl	MARV entry inh 1.1µM, LASV entry inh inconclusive
CSCCC(NC(=O)c1ccc(Cl)cc1)C(=O)OCC(=O)Nc1ccc(C#N)cc1 (configuration not stated)	MARV entry inh inconclusive
Cc1ccc(-n2nc(C)c(NC(=O)COC(=O)c3ccccc3NCCO)c2C)cc1	MARV entry inh inconclusive (no result: Shiga toxin inh, CHX counter)
CCOC(=O)C(O)(c1ccc(N(C)C(=O)c2ccc(Cl)c(Cl)c2)cc1)C(F)(F)F (configuration not stated)	Pf growth 96h 10µM, MARV entry inh inconclusive, LASV entry inh inconclusive, Pf growth 48h inconclusive
CCc1ccc(C2CC(c3ccccc3C)n3nc(N)nc3N2)cc1 (configuration not stated)	Pf growth 96h 15µM
Cc1cc(Cl)c2oc(C(=O)N(C)C3CCOC3)c(C)c2c1 (configuration not stated)	Shiga toxin inh 54.5, LASV entry inh inconclusive, CHX counter 35.9
CCN(CC)C(=O)c1cccc(NC(=O)c2cc(-c3ccccn3)nc3ccccc23)c1	MARV entry inh inconclusive (no result: Shiga toxin inh, CHX counter)

Screening results deposited in PubChem BioAssay by National Center for Advancing Translational Sciences (NCATS).
